Screening data (PubChem)
HSF1 inhib – HSF1 inhibition. NIH3T3-HGL HSE-luciferase, MG132-induced, luminescence 8 h; active compounds read low. AID 2098. hit rate 0.77% among 300,000. activity change, negative = inhibition, % at 7.5 µM (by protocol);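 active = more than half of replicate wells show activity change below -50%, luminescence cut by over half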;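 also: luciferase reports HSF-1 transcriptional activity via heat shock element; 0% = median of DMSO wells and -100% = zero luminescence signal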
TROY NFkB inh – inhibitors of TROY-dependent NF-kB signaling. Q293 LMP1-TROYcd NF-kB luciferase reporter, 4 h. inhibition, % at 10 µM. hit rate 0.98% among 360,000;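 active = compounds whose plate-normalised and pattern-corrected inhibition of the luciferase reporter signal at the single screening dose is 50% or more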
HSP90 refold inh – inhibitors of HSP90 luciferase refolding in rabbit reticulocyte lysate. luciferase refolding luminescence, 3 h. inhibition, % at 5.6 µM. hit rate 0.91% among 290,000;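 active = inhibition above the screen-wide mean plus 3 SD, computed separately per campaign, cut at about 16% in these data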;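 also: 0% = DMSO wells and 100% = 60 µM geldanamycin wells; inhibitors lower the luminescence because luciferase stays unfolded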
HSF1 activator – increases HSF-1 driven luciferase reporter signal. NIH3T3-HGL HSF-1 luciferase reporter, MG132, 8 h; 100% = twice DMSO control signal. activation, % at 9 µM. hit rate 1.7% among 300,000. AID 504408;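 active = mean replicate activation of at least 50% with a set share of replicates each reaching 50%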;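 also: 0% = median of the neutral control wells and 100% = twice that signal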
TWEAK Fn14 block – TWEAK-Fn14 signaling inhibition; inhibition, % at 10 µM; TWEAK-stimulated Fn14 reporter cells, luciferase luminescence, 8 h; hit rate 2% among 360,000; in the data active = inhibition above about 50%
EBV LMP1 NFkB – inhibitors of Epstein-Barr LMP1-induced NF-kappaB reporter; LMP1-induced NF-kappaB luciferase reporter cells, luminescence; inhibition, % at 12.5 µM; hit rate 0.69% among 350,000; AID 504558; in the data active = inhibition above about 41%;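 also: 0% = neutral control wells and 100% = reference inhibitor control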
HSP90 inh confirm – confirmation of HSP90 inhibitors | shares compounds with HSP90 refold inh | hit rate 64% among 2,300 | AID 1846 | inhibition, % at 5.9 µM | rabbit reticulocyte lysate, luciferase refolding luminescence, 3 h; in the data active = inhibition above about 18%;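 also: 0% = vehicle wells and 100% = reference inhibitor wells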
FLuc counter – blocks native firefly luciferase in HSP90 counter-screen. shares compounds with HSP90 refold inh. purified native firefly luciferase, luminescence. inhibition, % at 5.9 µM. hit rate 48% among 2,300;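 active = inhibition above the mean inhibition of all tested sample wells plus 3 SD, cut at about 10% in these data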;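 also: 0% = DMSO with luciferase and 100% = wells lacking luciferase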
Target sequence (P08659 whole entry, looked up): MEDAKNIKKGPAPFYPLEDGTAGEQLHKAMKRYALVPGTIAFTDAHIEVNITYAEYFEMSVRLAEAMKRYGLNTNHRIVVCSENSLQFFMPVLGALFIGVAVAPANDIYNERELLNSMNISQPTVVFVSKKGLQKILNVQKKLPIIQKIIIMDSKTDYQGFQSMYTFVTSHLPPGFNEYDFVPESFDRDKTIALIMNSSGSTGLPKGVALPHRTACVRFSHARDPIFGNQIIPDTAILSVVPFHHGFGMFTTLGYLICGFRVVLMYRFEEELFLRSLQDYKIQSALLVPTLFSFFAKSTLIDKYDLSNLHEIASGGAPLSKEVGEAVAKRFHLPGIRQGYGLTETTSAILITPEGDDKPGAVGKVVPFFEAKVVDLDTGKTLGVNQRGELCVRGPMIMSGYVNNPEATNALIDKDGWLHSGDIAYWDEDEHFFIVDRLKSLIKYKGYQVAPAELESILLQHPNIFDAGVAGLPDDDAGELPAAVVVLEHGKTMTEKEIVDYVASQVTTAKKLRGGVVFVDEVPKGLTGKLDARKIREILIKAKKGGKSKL
Numbers without * were called inactive; x = not tested or not shown; ! = not active in a repeat. Hits are enriched below; roughly 4.7% of the tested compounds scored in any of these assays.

SMILES	HSF1 inhib	TROY NFkB inh	HSP90 refold inh	HSF1 activator	TWEAK Fn14 block	EBV LMP1 NFkB	others
COC(=O)C1=Nc2ccccc2/C1=C\c1c(O)n(-c2ccc(OC)cc2)c(=O)[nH]c1=O	-6.3	34.7	1.3	-5.3	64.6*	3.5
COc1ccc(-n2nnnc2C(CCSC)N2CCC(n3c(=O)[nH]c4ccccc43)CC2)cc1 (stereo not drawn)	x	34.4	x	x	17.0	x
COc1ccccc1OCCCn1cc(C=O)c2ccccc21	2.6	35.2	18.1*	29.8	27.9	-7.0	HSP90 inh confirm=21.5*;FLuc counter=-18.1
CC1(C)N=C(c2ccccc2)[C@@H]2C(c3ccc([N+](=O)[O-])cc3)N21 (stereo partly drawn)	-7.1	52.7*	-0.9	8.9	10.7	3.1
CCOC(=O)C(O)(c1ccc(NC(=S)NC(=O)c2ccc(Cl)cc2Cl)cc1)C(F)(F)F (stereo not drawn)	-9.7	25.1	3.4	-14.4	-6.1	-1.0
CCCCn1nnnc1C(CCSC)N1CCC(n2c(=O)[nH]c3ccccc32)CC1 (stereo not drawn)	x	-4.6	x	x	17.0	x
NC(N)=Nc1ccc2[nH]c3c(c2c1)C[C@@]1(O)[C@H]2Cc4ccc(O)c5c4[C@@]1(CCN2CC1CC1)[C@H]3O5	x	5.2	x	x	8.9	-4.9
CCN1C(=O)/C(=C/c2ccc(N(CC)CC)cc2OC)C(=O)NC1=S	-9.6	9.6	0.9	-14.9	67.3*	-17.1
CC1CC(OC(=O)c2ccccc2)CC(C)N1C (stereo not drawn)	-4.9	12.9	-2.5	-8.4	11.1	3.6
O=C1NC(=S)N(c2ccccc2)C(=O)/C1=C/c1ccco1	-6.3	14.3	6.6	11.3	-18.2	30.4
COc1ccc(C(=O)OCC2CN2c2cccc([N+](=O)[O-])c2)cc1 (stereo not drawn)	x	3.8	x	x	-13.2	x
CCN(CC)CCC(=O)O[C@H]1CC[C@]2(C)C3CC[C@@]4(C)C(CC[C@]4(C)O)C3CC[C@H]2C1 (stereo partly drawn)	x	-7.4	x	x	-8.2	-1.9
CCCCC(CC)COCCCN=Cc1c(O)[nH]c(=S)[nH]c1=O (stereo not drawn)	-15.6	6.4	1.2	-8.5	59.6*	x
CCOC(=O)C(O)(c1ccc(NC(=S)NC(=O)c2ccc(Cl)cc2Cl)c(C)c1)C(F)(F)F (stereo not drawn)	-7.6	58.4*	5.0	-1.0	71.6*	7.7
CCOc1cccc(N2C(=O)/C(=C/c3ccco3)C(=O)NC2=S)c1	-2.6	16.6	32.2*	-1.2	9.8	2.5	HSP90 inh confirm=6.6;FLuc counter=18.7*
CC1C(c2ccccc2)OC(=O)N1C (stereo not drawn)	x	-6.3	x	x	7.4	-11.8
C[C@@H]1CN([C@@H](C)CO)C(=O)CCCn2cc(nn2)CO[C@H]1CN(C)C(=O)Oc1ccc2ccccc2c1	x	-20.3	x	x	-2.3	3.0
CCOP(=O)(CCP(=O)(OCC)OCC)OCC.C[CH2][Sn]([Cl])([Cl])[CH2]C	x	41.4	x	x	57.9*	-2.2
O=C1NCN(c2ccccc2)C12CCN(C(c1ccccc1OC(F)(F)F)c1nnnn1C1CCCC1)CC2 (stereo not drawn)	x	0.1	x	x	-6.8	x
COC(=O)C1C2CC[C@@H](CC1OC(=O)c1ccccc1)N2 (stereo partly drawn)	x	-10.5	x	x	3.6	90.3*
COC(=O)[C@@]1(Sc2ccc(C)cc2)CC(=O)N(P(=O)(OC)OC)[C@@H]1c1ccccc1	x	6.1	x	x	-8.3	x
COC12C(COC(N)=O)C3=C(C(=O)C(C)=C(N)C3=O)N1CC1C2N1C (stereo not drawn)	3.5	-13.7	12.6	20.5	-2.6	63.4*
CC1=C(N2CC2)C(=O)C(CO)=C(N2CC2)C1=O	x	-3.1	x	x	28.5	88.8*
O=c1[nH]c(=O)n(-c2ccccc2)c(O)c1/C=C1/C(c2ccccc2)=Nc2ccccc21	-7.0	-34.7	-5.3	21.9	38.4	-7.7
CN1CC(C(=O)c2ccc(F)cc2)C(c2c(F)cccc2Cl)C1 (stereo not drawn)	38.2	-9.4	5.3	81.6*	-5.5	-2.4
Cc1cc(N(CCCl)CCCl)ccc1C=NNC(=O)c1cccnc1	x	-5.9	x	x	-53.2	73.9*
